According to ChEMBL document CHEMBL3988442, “University of Dundee, Small-Polar-MMV Screening Library” (2021):
In all, about 48,000 compounds went through this assay and about 13,000 (27%) showed an effect of 50% or more. The list shows a part of the results.

tested on: Wolbachia pipientis; assay: Anti-Wolbachia Cell-Based Screen; assay type: functional; parameters: scale not given: in the data most compounds retested in dose-response had high values; settings: 5 µM

Row | SMILES | Percent Effect
1 | CC(C)NC(=O)c1nc2c(s1)CCCN2C(C)C | 3.81%
2 | CCc1ccc(CN2CCCCC2c2n[nH]cc2-c2cc(C)no2)cc1.Cl (stereo not given) | 131.5%
3 | N#Cc1ccccc1CN1CCc2sccc2C1 | -11.84%
4 | CC(C)N(C)Cc1cnc2n1CCN(C(=O)Cc1cccs1)C2C.O=C(O)C(F)(F)F (stereo not given) | 0.7731%
5 | Cc1ccc(C)c(-c2csc(N)c2C#N)c1 | -0.8217%
6 | CC(C)c1nccn1CC1CCCN1Cc1nc2ccccc2n1C (stereo not given) | -4.978%
7 | CN1CC[C@H](N(C)Cc2ccccc2)C[C@H](O)C1 | 67.42%
8 | O=C(NCCCN1CCCC1=O)Nc1ccc(Br)cc1Cl | 29.75%
9 | CCC(Nc1cccc(OC)c1)C(=O)N(CCOC)Cc1cnn(C)c1 (stereo not given) | -17.99%
10 | Cc1nc(CO[C@H]2CN(C(=O)c3cccn3C)[C@@H]3COC[C@H]23)cs1.O=C(O)C(F)(F)F | -15.2%
11 | COc1cccc2c1OCCCN(Cc1c[nH]nc1C(=O)O)C2 | 0.6416%
12 | CCc1nccn1C1CCCN(C(=O)CCc2nc(C(C)C)no2)C1 (stereo not given) | 1.838%
13 | CCC(C)(C)NC(=O)c1ccc(NC(=O)NCc2cc(C)on2)cc1 | -5.404%
14 | CCc1nc2c(N3CCC4(CC3)CC(=O)N(CC(C)C)C4)ncnc2o1 | -4.027%
15 | O=C(NCC1CC1)c1cc(C2CC2)nc2onc(C3CCCNC3)c12 (stereo not given) | 103.5%
16 | O=C(NCC1CCOC1)c1cc(-c2ccccc2Cl)[nH]n1 (stereo not given) | -16.18%
17 | Cc1ccc(-c2ccc(=O)n(CC(=O)Nc3nccs3)n2)cc1 | 124.1%
18 | O=C(c1cc(Cl)c[nH]c1=O)N1C[C@@H]2CC[C@H](C1)N(Cc1ccccc1)C2 | 80.73%
19 | CC(=O)Nc1ccc(C(=O)Nc2cnc3n2CCCC3)cc1C | 7.352%
20 | O=S(=O)(NCC1(O)CCOc2ccccc21)c1ccccc1F (stereo not given) | 0%
21 | CC(=O)Nc1ncc(S(=O)(=O)N2CCCC(C)C2)s1 (stereo not given) | -1.419%
22 | CCc1nc(CN(CCc2ccccc2)C2CCN(C)CC2)no1 | 22.84%
23 | CN(CCO)C(=O)Nc1ccn(-c2cccc(C(F)(F)F)c2)n1 | -1.058%
24 | CCc1ncc2c(n1)CN(CC(=O)Nc1ccncc1)CC2 | 110.2%

Row | SMILES | Percent Effect
25 | COc1ccc(CN(CC2CCCO2)C(=O)CN2CCOC2=O)cc1 (stereo not given) | 10.27%
26 | CCc1cnc(NC2CCc3c(ccc(=O)n3C)C2)nc1 (stereo not given) | -4.602%
27 | CN(C)c1nc(-c2ccncc2)nc2c1CCN(C(=O)[C@H](N)CO)C2 | 12.11%
28 | c1csc(-c2noc(C3CCCOC3)n2)c1 (stereo not given) | -23.77%
29 | O=C1N[C@H]2OCCC[C@H]2[C@H](c2ccccc2)N1 | 111.8%
30 | Cc1ncsc1C(=O)NCCNc1cnccn1 | 4.216%
31 | CSCc1noc(C2CCC(=O)N(CCCN3CCCC3=O)C2)n1 (stereo not given) | -15.49%
32 | COCc1nn(CC2CC2)c2c1CN(Cc1cncn1C)CC2.O=C(O)C(F)(F)F | -13.43%
33 | CCOCCCNCc1cc(O)c2cc(C)ccc2n1 | -26.14%
34 | Cc1nn(C)c(C)c1CC(C)NC(=O)NCc1ccoc1C (stereo not given) | -1.757%
35 | COc1cccc(-c2ncc3c(n2)N(C)CCN(CCN(C)C)C3=O)c1 | 82.33%
36 | Oc1nc(N2CCOCC2)nc2c1CCN(Cc1cccnc1)CC2 | -6.583%
37 | N#Cc1cccnc1N1CCC2(CCCN(C3CCOCC3)C2=O)C1 (stereo not given) | -10.29%
38 | CN1CCN(C(CNC(=O)c2ccc(Cl)cc2F)c2cccs2)CC1 (stereo not given) | -14.94%
39 | O=C(NCc1ccco1)[C@@]12CCO[C@@H]1CCN(Cc1nccs1)C2 | -2.827%
40 | Cn1c(Cn2ncc(N3CCCCC3)cc2=O)nc2ccccc21 | 93.17%
41 | O=C(c1c[nH]c(=O)[nH]c1=O)N1CCCC(c2cnccn2)C1 (stereo not given) | 111.3%
42 | Cc1ccc(CN2CC[C@@H]3OCCN(S(C)(=O)=O)[C@H]3CC2)s1.O=C(O)C(F)(F)F | 114.1%
43 | Cc1nn(C)cc1S(=O)(=O)NCC(c1ccccc1Cl)N1CCCC1 (stereo not given) | 87.53%
44 | CC(CNC(=O)c1ccc(Cl)cc1I)N1CCCC1 (stereo not given) | -14.44%
45 | COCCN1CCC(CNC(=O)C2(c3cccc(C)c3)CC2)CC1 | 2.355%
46 | CN(Cc1cc(Br)cn1C)C(=O)Cc1cccnc1 | -0.2173%
47 | CN1C(=O)C(c2ccccc2)CC12CCN(CCOCCO)CC2 (stereo not given) | 13.34%
48 | Cc1cccc2nc(C(=O)N3CCC(Nc4cccnn4)CC3)cn12 | -6.08%

Row | SMILES | Percent Effect
49 | CCC(C#N)NC(=O)COC1CCCCC1 (stereo not given) | 0.5871%
50 | O=C(N[C@H]1CCCC[C@@H]1O)c1ccc(-c2nc3ccccc3[nH]2)cc1 | 104%
51 | COc1ccc(/C=C/CN2CCN(c3ncccc3C(N)=O)CC2)cc1 | -5.557%
52 | O=C(N[C@@H]1CN(Cc2c[nH]nc2-c2ccccc2)C[C@H]1O)c1cc[nH]n1 | 121.8%
53 | Cc1cnn(CCNCc2nc(Cc3ccccc3)no2)c1 | -7.265%
54 | Oc1cc(CN2CCCCC2c2cccnc2)nc2c(F)cccc12 (stereo not given) | -16.88%
55 | c1ccc(Cc2noc(CN3CCCCC3Cn3cccn3)n2)cc1 (stereo not given) | 121.7%
56 | Cc1nc(C)c(CNC(=O)NC2CC(C)(C)OC2(C)C)s1 (stereo not given) | -7.711%
57 | COCCn1cnnc1Cn1ccnc1-c1ccoc1 | 3.29%
58 | CCC1CN(CCNC(C)=O)CCN1CCOC (stereo not given) | 1.458%
59 | Cc1cc(CC(=O)N(C)Cc2cccc(OC(C)C)c2)n[nH]1 | 0.9226%
60 | c1cc(-c2nnc3sc(CCN4CCCC4)nn23)ccn1 | 107.3%
61 | O=C([C@H]1CCCO1)N1CCC2(CCCN(CCOc3ccccc3)C2)C1 (stereo not given in full) | 105.8%
62 | CCOc1cc(/C=C/c2ncc(C(=O)NC)s2)ccc1OC | 34.03%
63 | COC(=O)c1cc2n(n1)CCCN(C(=O)Cc1c[nH]c3ccccc13)C2 | -8.312%
64 | O=C(Nc1nc(-c2ccccc2)ns1)N1CCC(F)CC1 | -10.12%
65 | c1ncn(CC2CCCN(Cc3nc(C4CC4)no3)C2)n1 (stereo not given) | -1.701%
66 | CC(C)(C)c1ncc(CNc2ccccc2Cn2cncn2)s1 | 1.316%
67 | CCS(=O)(=O)CCSc1ccc(Br)cc1 | 61.96%
68 | Cc1ncsc1C(=O)NCCCN1CCCCCC1=O | 91.19%
69 | COc1ccccc1C(O)CNC(=O)NCc1cccnc1OC (stereo not given) | -5.086%
70 | CCn1nnc2cc(C(=O)N3CCCC3Cn3cc(C)cn3)ccc21 (stereo not given) | -10.21%
